Assay [1] can be described thus: qHTS assay to identify small molecule agonists of the vitamin D receptor (VDR) signaling pathway - cell viability counter screen (AID 743224). Also: series mostly up to about 63 µM; % is scaled to controls: 0 for no effect and ±100 for the full control effect; nearly all actives have a fitted effect of over 50% in size. The essentials: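 VDR-bla cell line, quantitative HTS format; 16 h compound incubation (37C, 5% CO2); ATP-based CellTiter-Glo luminescence measured in the reporter assay wells.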
A short description of assay [2]: qHTS assay to identify small molecule agonists of the NFkB signaling pathway (AID 1159509; active = well fitted curve in the direction sought with a large enough effect in the signal ratio in the repeat runs, not every such curve was filed as active; the % refers to the signal ratio; also: series mostly up to about 61 µM; % is scaled to controls: 0 for no effect and ±100 for the full control effect). The essentials: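 ME-180 NFkB-bla, 2,000 cells/well, overnight plating; cpd pinned in DMSO, 5 h 37 C; B/G FRET substrate 1.5 h RT; ex 405, em 460/530 nm.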
The nature of assay [3]: qHTS assay to identify small molecule agonists of the NFkB signaling pathway - cell viability counter screen (AID 1159515; calls by dose curve; also: series mostly up to about 61 µM; % is scaled to controls: 0 for no effect and ±100 for the full control effect; nearly all actives have a fitted effect of over 55% in size). The essentials:
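Viability in NFkB-bla ME-180 cells was measured by CellTiter-Glo luminescence, 30 min room temperature, in wells already treated 5 hr with compounds and read for reporter FRET.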

A short description of assay [4]: qHTS assay to identify small molecule agonists of the endoplasmic reticulum stress response signaling pathway (AID 1159516; active = well fitted activation curve with a large enough effect in the signal ratio in the repeat runs, not every such curve was filed as active; the % refers to the signal ratio; also: % is scaled to controls: 0 for no effect and ±100 for the full control effect). The essentials: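 ER stress element reporter (bla) in HeLa. 1,500 cells/well, overnight attachment; 5 hr compound; 2 hr RT substrate; dual-emission fluorescence.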
Assay [5] can be described thus: qHTS assay to identify small molecule agonists of the endoplasmic reticulum stress response signaling pathway - cell viability counter screen (AID 1159517; calls by dose curve;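 also: HeLa cells carrying an ER stress response element beta-lactamase reporter; series mostly up to about 61 µM; % is scaled to controls: 0 for no effect and ±100 for the full control effect; nearly all actives have a fitted effect of over 50% in size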). The essentials:
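CellTiter-Glo was added to wells already read for beta-lactamase FRET, and luminescence was recorded 30 min later. Cells: ESRE-bla HeLa, 1,500 per well, compound exposure 5 hr at 37 C.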

A short description of assay [6]: qHTS assay to identify small molecule antagonists of the retinoid-related orphan receptor gamma (ROR-gamma) signaling pathway - cell viability counter screen (AID 1159520). Also: % is scaled to controls: 0 for no effect and ±100 for the full control effect; nearly all actives have a fitted effect of over 50% in size. The essentials:
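Tet-on ROR gamma CHO cells (1,000/well) were plated 4 hr, given compounds in DMSO for 2 hr at 37 C, then induced with 1 uM final doxycycline for 16 hr. Viability was read as ATP by CellTiter-Glo luminescence after 30 min.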

The target in assay [7] is Nuclear receptor ROR-gamma (Homo sapiens) (UniProt P51449). In words: qHTS assay to identify small molecule antagonists of the retinoid-related orphan receptor gamma (ROR-gamma) signaling pathway (AID 1159521; also: nearly all actives have a fitted effect of over 50% in size; also: potency is read from the fitted curve at half-maximal effect). The essentials: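 Tet-on ROR-gamma CHO cells with ROR response element-luciferase reporter; compounds added 2 hr before 1 uM doxycycline induction, then 16 hr at 37 C. Antagonism scored as decreased ONE-Glo luminescence.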

A short description of assay [8]: qHTS assay to identify small molecule agonists of the AP-1 signaling pathway - cell viability counter screen (AID 1159525; calls by dose curve; also: nearly all actives have a fitted effect of over 55% in size). The essentials: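 ME-180 AP-1-bla, 2500 cells/well, Opti-MEM + 0.5% dialyzed FBS; overnight 37 °C; cpd 15-pt titration, 5 h 37 °C; CellTiter-Glo 30 min RT; luminescence read; normalised to TOAB and DMSO controls.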
Assay [9] can be described thus: qHTS assay to identify small molecule agonists of the AP-1 signaling pathway (AID 1159526; calls by dose curve; also: % is scaled to controls: 0 for no effect and ±100 for the full control effect).
Assay [10] addresses Retinoic acid receptor RXR-alpha (Homo sapiens) (UniProt P19793). In words: qHTS assay to identify small molecule agonists of the RXR signaling pathway (AID 1159527; calls by dose curve; also: % is scaled to controls: 0 for no effect and ±100 for the full control effect; nearly all actives have a fitted effect of over 35% in size). The essentials: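 GeneBLAzer RXR-alpha-UAS-bla HEK 293T cells in 2% charcoal-stripped FBS medium were exposed to compounds for 16 hr at 37 C in agonist mode. Beta-lactamase reporter read as 460/530 nm FRET ratio after 2 hr substrate loading.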

A short description of assay [11]: qHTS assay to identify small molecule agonists of the RXR signaling pathway - cell viability counter screen (AID 1159529). The essentials: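 RXR-alpha-UAS-bla HEK 293T cells in medium with 2% charcoal-stripped FBS were pre-incubated 5 hr, then compound-treated 16 hr at 37 C. Viability was read by CellTiter-Glo luminescence in the same wells as the beta-lactamase assay, with tetraoctyl ammonium bromide as positive control.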

The nature of assay [12]: qHTS assay to identify small molecule antagonists of the retinoid acid receptor (RAR) signaling pathway - cell viability counter screen (AID 1159551). Also: % is scaled to controls: 0 for no effect and ±100 for the full control effect; nearly all actives have a fitted effect of over 35% in size. The essentials: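 Following overnight attachment, C3RL4 reporter cells received DMSO-dissolved compounds and then retinol (1 uM final). Six hours later at 37 C, ATP content was measured by CellTiter-Glo luminescence.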
Assay [13] in a line: qHTS assay to identify small molecule antagonists of the retinoic acid receptor (RAR) signaling pathway (AID 1159552). The essentials: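 Retinol signaling pathway inhibitors screened in C3RL4 RARE-luciferase reporter cells seeded overnight at 37 C, then compounds added with 1 uM (final) retinol as pathway substrate. After 6 hr at 37 C, luciferase luminescence read after 30 min at room temperature.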

A short description of assay [14]: qHTS assay to identify small molecule agonists of the retinoic acid receptor (RAR) signaling pathway (AID 1159553). Also: % is scaled to controls: 0 for no effect and ±100 for the full control effect. The essentials:
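Cell line C3RL4, RARE luciferase reporter. Treatment: compounds in DMSO, 6 hr, 37 C, 5% CO2, after overnight plating. Detection: luminescence, 30 min RT after reagent.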

Assay [15] can be described thus: qHTS assay to identify small molecule antagonists of the vitamin D receptor (VDR) signaling pathway - cell viability counter screen (AID 743225). The essentials:
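VDR-UAS-bla HEK 293T cells were plated and incubated 4 h at 37C, then dosed with compound plus 3 nM (final) 1-alpha,25-dihydroxyvitamin D3 for 16 h. After the 2 h beta-lactamase read, viability in the same wells was read as CellTiter-Glo luminescence after 30 min at room temperature.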

Assay [16] can be described thus: qHTS assay to identify small molecule antagonists of the estrogen related receptor (ERR) signaling pathway - cell viability counter screen (AID 1224818). The essentials:
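Here, ERR cells are plated at 2,000 cells per well, allowed 6 h to attach, and treated with compounds in DMSO for 17.5 h at 37 C. CellTiter-Fluor is then added and fluorescence read after 30 min.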

Assay [17] is described as follows: qHTS assay to identify small molecule antagonists of the estrogen related receptor signaling pathway with the pleiotropic PPARgamma coactivator (PGC) cell viability counter screen (AID 1224822). The essentials:
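qHTS format, DMSO compound stocks pin-transferred onto PGC/ERR cells 6 h after plating; 17.5 h exposure at 37 C, then CellTiter-Fluor fluorescence.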

Assay [18] is described as follows: qHTS assay to identify small molecule antagonists of the estrogen related receptor (ERR) signaling pathway (AID 1224819). The essentials: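 LOPAC library screened for antagonism as reduced One-Glo luminescence in ERR reporter cells (2,000/well). Compounds were added after 6 h pre-incubation and left 18 h at 37C; reading followed a 30 min room-temperature reagent step.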

Assay [19] can be described thus: qHTS assay to identify small molecule agonists of the estrogen related receptor (ERR) signaling pathway (AID 1224820). Also: % is scaled to controls: 0 for no effect and ±100 for the full control effect. The essentials:
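Cells: ERR line from NTP, 2,000/well. Pre-incubation 6 h, 37 C/5% CO2. Compound (DMSO) pin transfer, 18 h 37 C. One-Glo, 30 min RT, luminescence.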

In assay [20] the test system is estrogen-related receptor alpha (ERRalpha) with PGC-1alpha coactivator, human. Description: qHTS assay to identify small molecule antagonists of the estrogen related receptor signaling pathway with the pleiotropic PPARgamma coactivator (PGC) (AID 1224821; calls by dose curve). The essentials:
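Luminescent read-out (One-Glo, 30 min at room temperature) following 18 h treatment of PGC/ERR cells at 37 C with compounds delivered in DMSO. Cells had settled 6 h at 37 C/5% CO2 before dosing.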

Results filed as inconclusive are left out. Values without a mark were called inactive. Active and inactive are the calls of the source. Unless noted, calls follow the shape of the dose curve; as a rule, active = well fitted curve in the direction sought with a large enough effect in the repeat runs; inconclusive = weak or mixed curves; inactive = no such curve, though single readings can be large; an effect the other way counts as inactive or inconclusive.

Retinoic acid receptor RXR-alpha (Homo sapiens), sequence (P19793 whole entry, looked up): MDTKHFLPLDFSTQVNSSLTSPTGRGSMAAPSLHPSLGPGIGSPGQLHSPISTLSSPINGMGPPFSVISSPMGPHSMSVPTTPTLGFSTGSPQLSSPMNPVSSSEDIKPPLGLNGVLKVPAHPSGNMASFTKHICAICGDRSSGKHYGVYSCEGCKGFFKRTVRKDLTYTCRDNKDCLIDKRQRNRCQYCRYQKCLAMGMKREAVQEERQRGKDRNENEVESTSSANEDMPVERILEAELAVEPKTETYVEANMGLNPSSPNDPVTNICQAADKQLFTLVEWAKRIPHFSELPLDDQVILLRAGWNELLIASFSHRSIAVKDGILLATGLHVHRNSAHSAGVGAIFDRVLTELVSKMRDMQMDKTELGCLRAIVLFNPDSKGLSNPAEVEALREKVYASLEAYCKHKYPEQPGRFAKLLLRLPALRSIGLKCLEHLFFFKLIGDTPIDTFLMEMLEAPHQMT

In the case of `NC(=O)COCCN1CCN(C(c2ccccc2)c2ccc(Cl)cc2)CC1` (stereo unspecified), the Potency entry in assay [1], in assay [8], in [10], in [11], in [13] and in assay [14] was “inactive” in each case. Further, the call in assay [2], in assay [3], in assay [4], in assay [5], in [6] and in [9] was inactive. In addition, the result in [12] was inactive. For the same compound, the Potency in assay [7] was 2660 nM (active).
In the case of `CCN1CCC[C@H]1CNC(=O)c1c(O)c(Cl)cc(Cl)c1OC`, the Potency entry in [1], in assay [15], in [7], in [8], in assay [10] and in assay [11] was “inactive” in each case. Moreover, the Potency entry in assay [13] and in assay [14] was “inactive” each time. Moreover, the result in [2], in assay [3], in assay [4], in assay [5], in assay [6] and in assay [9] was inactive. Moreover, the result in assay [12], in assay [16] and in assay [17] was inactive.
In the case of `COc1ccccc1OCC(O)CN1CCN(CC(=O)Nc2c(C)cccc2C)CC1` (stereo unspecified), the Potency entry in [1], in [15], in assay [7], in assay [8], in assay [10] and in [11] was “inactive” throughout. Moreover, the Potency entry in [13] and in [14] was “inactive” throughout. The result in [2], in assay [3], in assay [4], in assay [5], in assay [6] and in assay [9] was inactive. The result in assay [12], in assay [16] and in [17] was inactive.
With `CCS(=O)(=O)c1ccc(OC)c(C(=O)OC)c1`, the Potency entry in [1], in assay [7], in [8], in assay [10], in assay [11] and in assay [13] was “inactive” each time. In assay [14], the Potency entry was “inactive”. Also, the call in [2], in assay [3], in [4], in assay [5], in assay [6] and in assay [9] was inactive. The result in assay [12] was inactive.
For the compound `NCCCNCCSP(=O)(O)O`, the activity change, negative = cytotoxicity is 6.38% [at 13.2 µM] in [1], 10.1% [at 6.95 µM] in [5], 8.34% [at 6.97 µM] in assay [11] and 1.85% [at 8.39 µM] in [12]. In addition, the viability change, negative = cytotoxic in assay [15] was 2.84% [at 6.95 µM]; in [8] it was -1.42% [at 6.97 µM]. The activation in [2] is 0.134% [at 6.95 µM]; in assay [4], 0.0202% [at 6.95 µM]; in assay [9] it was -2.28% [at 6.97 µM]; in assay [10], 10.3% [at 6.98 µM]; in assay [14], -0.783% [at 8.36 µM]. Moreover, in [3], the activity, negative = cytotoxic was 0.56% [at 6.95 µM]. Moreover, in [6], the activity, negative = cytotoxicity was 4.74% [at 8.39 µM]. Besides, the activity change, negative = inhibition in [7] was 18.8% [at 8.39 µM]. Further, the activity, negative = inhibition in assay [13] is 8.45% [at 8.39 µM]. In addition, the compound was called inactive in assay [16] and in [17].
Take `CC(C(=O)O)c1ccc(CC2CCCC2=O)cc1` (stereo unspecified): the Potency result in assay [1], in assay [15], in [7], in assay [8], in assay [10] and in assay [11] was “inactive” in each case. In addition, the Potency entry in assay [13] and in [14] was “inactive” each time. Also, the compound was called inactive in assay [2], in [3], in assay [4], in [5], in assay [6] and in assay [9]. The outcome in assay [12], in assay [16] and in assay [17] was inactive.
As for `CC(C[N+](C)(C)C)OC(N)=O` (stereo unspecified), the Potency result in assay [1], in assay [15], in [7], in assay [8], in assay [10] and in [11] was “inactive” in each case. In addition, the Potency result in assay [13] and in [14] was “inactive” in each case. Also, the call in [2], in assay [3], in assay [4], in assay [5], in assay [6] and in assay [9] was inactive. In addition, the call in [12], in [16], in assay [18], in assay [19], in assay [20] and in [17] was inactive.

For the origin of these results see PubChem BioAssay (Tox21).
